# Shown are actives, neighbours in structure and some others; about 11% of the full set was active somewhere.
# Pf growth 96h – inhibits malaria parasite growth, 96 h; P. falciparum luciferase reporter growth, 96 h; Potency, µM (titrated, usually from 28.7 µM), without a hit: at the top dose activity change, negative = inhibition, actives largely listed as inhibitors; 320,000 tested, 6.9% active; AID 504834; note: % is set by controls: 0 for no effect and ±100 for the full control effect
#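 Erythrocytes infected with luciferase-expressing P. falciparum were dispensed at 2% hematocrit and 0.05% parasitemia (final), then incubated with compounds 96 hours at 37 C in 5% CO2. Luminescence after detection reagent addition reported growth.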
# HCV inhibitor – HCV inhibition. Huh7.5.1 HCVcc-Cre infection, luciferase reporter, 44 h. Potency, µM (highest dose often 41.8 µM), inactives show at the highest dose activity change, negative = inhibition, hits mostly inhibitors. 340,000 tested, 3.4% active; note: % is set by controls: 0 for no effect and ±100 for the full control effect
#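 Infectious HCV cell culture screen: compound-treated cells (1,000/well, pre-plated 4 h) are infected with HCVcc-Cre at roughly 0.5 moi and grown 44 h. Infection is quantified by luciferase signal after 15 min substrate incubation at room temperature.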
# Pf growth 48h – inhibits P. falciparum growth in the first generation, 48 h; P. falciparum luciferase growth in erythrocytes, 48 h; Potency, µM (doses to about 28.7 µM), without a hit: at the top dose activity change, negative = inhibition, usual class: inhibitors; 310,000 tested, 5.9% active; note: % is set by controls: 0 for no effect and ±100 for the full control effect
#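 First compound was added to culture medium, then infected red cells at 0.1% parasitemia and 2% hematocrit (final). After incubation at 37 C under 5% CO2, luciferase detection reagent was dispensed and light output recorded.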
# Vaccinia mCherry – inhibitors of vaccinia virus infection (mCherry reporter signal). Vaccinia virus mCherry reporter infection, fluorescence. Potency, µM (top dose mostly 36.5 µM), inactives show at the top dose activity change, negative = inhibition, most hits filed as inhibitors. 310,000 tested, 0.63% active. AID 720579; calls by dose curve; tested in A549 cells; note: % is set by controls: 0 for no effect and ±100 for the full control effect; nearly all actives have a fitted effect of over 35% in size
# NS1 function inh – influenza NS1 inhibition; 270,000 tested, 0.4% active; AID 2326; Potency, µM (titrated, usually from 46.1 µM), for the others: top-dose activity, positive = more growth; calls by dose curve; note: actives are rising curves; nearly all actives have a fitted effect of over 50% in size
#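 Growth recovery, yeast-based: influenza A NS1 expressed in S. cerevisiae causes slow growth, and suppressors are detected by OD600. The parent strain without NS1 is used as positive control.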
# VACV Venus inh – vaccinia inhibition (Venus reporter); Potency, µM (doses to about 36.5 µM), without a hit: at the top dose activity change, negative = inhibition, actives largely listed as inhibitors; Vaccinia virus Venus reporter expression, fluorescence; AID 720580; 330,000 tested, 0.46% active; calls by dose curve; tested in A549 cells; note: % is set by controls: 0 for no effect and ±100 for the full control effect; nearly all actives have a fitted effect of over 30% in size
# Active calls of the source: *; i = inactive; ? = inconclusive; . = no result given; [ ] = remark or other dose. Unless noted, calls come from the whole dose curve; as a rule, active = well fitted inhibition curve with a large enough effect; inconclusive = small, poorly fitted or top-dose-only effect, or another doubt; inactive = no such curve, though single readings can be large or run the other way. Potency is the fitted concentration of half-maximal effect.
SMILES,Pf growth 96h,HCV inhibitor,Pf growth 48h,Vaccinia mCherry,NS1 function inh,VACV Venus inh
COc1ccc(-n2c(=O)c3c4c(sc3n(CC(=O)NC3CCCC3)c2=O)CCCC4)c(OC)c1,15%,2%,-7%,.,.,.
CC(C)CN1C(=O)NC(NC(=O)c2cccs2)(C(F)(F)F)C1=O (configuration not stated),15%,16%,2.3µM*,.,-2%,.
c1coc(C2Nc3ccccc3-c3nc4ccccc4n32)c1 (configuration not stated),23%,13µM*,72%,?,-74%,?
CCOc1ccc(-c2nc(N)ncc2-c2ccc(OC)cc2)c(O)c1,?,?,?,?,5%,?
COc1cc(NC(=O)CSCC(=O)Nc2cccc(C(F)(F)F)c2)c(Cl)cc1Cl,12µM*,-17%,?,-10%,-3%,-24%
O=C(C[C@H]1C[C@H](C(=O)N2CCOCC2)[C@@]2(CCC3CCCC3)c3[nH]c4cc(-c5ccco5)ccc4c3CCN2C1=O)NCCc1ccccn1,.,-22%,.,?,.,10µM*
N#C/C(=C\c1cccnc1)c1ccc([N+](=O)[O-])cc1,2.6µM*,-19%,2%,-18%,-9%,-12%
COc1ccccc1CNC(=O)c1cnc2sccn2c1=O,-12%,10µM*,2%,0%,-36%,-14%
COc1ccc(C(=O)NCc2ccccc2OC)cc1,5.2µM*,-18%,?,-19%,4%,-7%
CC(C)c1nc(SCC(=O)Nc2cccc(C(F)(F)F)c2)c2c(=O)n(C)c(=O)n(C)c2n1,?,?,2%,i,-47%,-26%
Cc1cc(C)cc(NS(=O)(=O)CCCS(=O)(=O)Nc2cc(C)cc(C)c2)c1,.,-20%,.,-17%,.,?
CCOC(=O)c1c(C)[nH]c(C)c1S(=O)(=O)NCCc1ccc(SC)cc1,-28%,?,0%,.,-16%,.
O=C(COc1ccc2ccccc2c1)N1CCN(c2ccccc2)CC1,30%,-4%,33%,-17%,.,-12%
Cc1ccc2c(c1)C1CN(C)CCC1N2C(=O)Cc1cccs1 (configuration not stated),0.93µM*,5%,?,-17%,-6%,-6%
CCOC(=O)N1CCN(C(=O)C(=O)c2cn(CC(=O)N3CCCCCC3)c3ccccc23)CC1,12µM*,5%,12µM*,-10%,12%,-17%
Cc1cc(C(=O)COC(=O)c2ccccc2Br)c(C)n1CC1CCCO1 (configuration not stated),183%,?,62%,-23%,2%,4%
CC1(C)C(c2cccs2)=[N+]([O-])C2(CCCCC/C2=N\NC(N)=S)N1O (configuration not stated),.,27%,.,-15%[1.46 µM],16%,-16%
O=[N+]([O-])c1ccc(S(=O)(=O)N/N=C/c2ccc3c(c2)OCO3)cc1,-15%,9%,0%,i,-11%,-19%
Cc1nc2sc(-c3ccccc3)cc2c(=O)[nH]1,131%,10µM*,.,-7%,-71%,-1%
CCN(CCn1cccn1)C(=O)CC1C(=O)NCCN1Cc1ccc(F)c(F)c1 (configuration not stated),?,6%,3%,-5%,0%,0%
COC(=O)C1=CN(c2ccc(C(C)(C)C)cc2)C(N)=C(C#N)C1c1cccc2ccccc12 (configuration not stated),.,.,.,8.9µM*,.,-12%
COc1ccc(CNC(=O)CNC(=O)c2ccc(Br)o2)cc1OC,14%,8%,7%,-3%,6%,-11%
COc1ccc2cc(S(=O)(=O)N3CCN(C)CC3)ccc2c1,?,2%,?,i,-5%,-2%
CCOC(=O)c1oc2cccc(OCC(O)CNC(C)C)c2c1C (configuration not stated),1.3µM*,?,9.3µM*,.,3%,.
COc1ccc(C(C)=O)cc1CSc1nnc(SCc2cc(C(C)=O)ccc2OC)s1,?,0%,?,i,-53%,-1%
SMILES,Pf growth 96h,HCV inhibitor,Pf growth 48h,Vaccinia mCherry,NS1 function inh,VACV Venus inh
CCOc1cccc(Nc2cc3n(c(=O)n2)CCc2cc(OC)c(OC)cc2-3)c1,3.7µM*,5%,?,.,7%,.
Cc1cccc(OCC(=O)NCc2cc(C)nc3ccccc23)c1,9.3µM*,?,-13%,-5%,.,-14%
Cc1ccc(C)c2sc(N3CCN(C(=O)c4ccc([N+](=O)[O-])o4)CC3)nc12,0.33µM*,?,0.83µM*,?,.,?
Cc1ccc(N2CC(C(=O)Nc3nnc(SCc4cccnc4)s3)CC2=O)cc1 (configuration not stated),0%,29%,9%,-4%,1%,-1%
NC(=O)c1ccccc1NC(=O)CS(=O)(=O)Cc1ccccc1,9.3µM*,6%,24%,-8%,3%,-13%
O=C(COC(=O)c1c2ccccc2cc2ccccc12)NCC(F)(F)F,-13%,11µM*,-24%,-23%,-22%,?
Cc1ccc(S(=O)(=O)NCCOC(=O)Nc2sc(=S)n(C)c2C)cc1,6%,?,.,-6%,7%,-12%
CCOc1ccc(CCNC(=O)CCCc2nnc3n(CC(C)C)c(=O)c4sccc4n23)cc1,.,.,.,-12%,.,-10%
CCOCCCNC(=S)N1CCCN(c2nc3c(C)c(C)ccc3cc2C#N)CC1,?,10µM*,-5%,-11%,4%,-29%
CCOc1ccc(-c2cnc(N)n2C)cc1,23%,-7%,15%,?,-1%,-11%
O=C(CN(C(=O)c1ccccc1Cl)C1CCCCC1)Nc1ccc(Cl)c([N+](=O)[O-])c1,31%,?,13µM*,?,26%,?
Cc1ccc(Nc2cc(C)nc3ccccc23)c(C)c1,.,32µM*,.,i,.,-23%
Cc1ccc(-c2nnc(Cc3ccc(Cl)cc3)o2)cc1,-6%,-20%,.,-14%,-66%,-11%
Cc1ccc(C)c(N2CCN(C3CCCCC3NS(=O)(=O)c3ccccc3)CC2)c1 (configuration not stated),12µM*,11µM*,?,.,-5%,.
NCCOc1ccc(C23CC4CC(CC(C4)C2)C3)cc1,148%,?,52%,.,.,.
COc1cc(NS(=O)(=O)c2ccc(NC(=O)COc3ccc(C)cc3)cc2)nc(OC)n1,15%,7%,?,.,-22%,.
CCOc1ccc(-n2ccnc2SCC(=O)Nc2cc(C)ccc2C)cc1,.,.,.,i,.,-21%
CC1=NNC(=O)/C1=C\c1cn(-c2ccccc2)nc1-c1cccs1,8.3µM*,?,?,.,8%,.
CC1CCCCN1C(=O)Cn1cc(C=O)c2ccccc21 (configuration not stated),13µM*,-1%,-4%,1%,-1%,-6%
